This note sets out measurements from PubChem BioAssay (NCATS).

Values joined by “and” are separate entries in the source; they are usually repeats but may differ in a detail not shown here. Equal values may be shown once. Records with an inconclusive call do not appear. A call without a number means that no potency is given here. Active and inactive are the calls of the source. Calls come from the whole dose curve.

Sequence of Vitamin D3 receptor (Homo sapiens) (P11473 whole entry, looked up): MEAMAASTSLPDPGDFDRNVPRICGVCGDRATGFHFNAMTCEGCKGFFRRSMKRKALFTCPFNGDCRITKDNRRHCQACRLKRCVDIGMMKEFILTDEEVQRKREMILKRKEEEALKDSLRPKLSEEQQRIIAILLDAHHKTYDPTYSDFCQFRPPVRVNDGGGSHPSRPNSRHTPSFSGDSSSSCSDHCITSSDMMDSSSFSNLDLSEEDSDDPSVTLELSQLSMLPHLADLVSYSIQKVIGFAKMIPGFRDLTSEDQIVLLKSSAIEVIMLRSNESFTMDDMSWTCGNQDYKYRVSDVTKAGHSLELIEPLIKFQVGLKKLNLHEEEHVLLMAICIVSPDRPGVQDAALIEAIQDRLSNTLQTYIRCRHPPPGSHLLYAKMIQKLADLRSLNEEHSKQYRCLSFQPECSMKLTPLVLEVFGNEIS

The target in the experiment is Vitamin D3 receptor (Homo sapiens) (UniProt P11473). Nature of the experiment: qHTS assay for small molecule antagonists of vitamin D receptor signaling (AID 588541). Conditions: HEK293T VDR-UAS-bla, beta-lactamase ratio, antagonist mode; series mostly up to 76.7 µM. The text has this:
NIH Chemical Genomics Center [NCGC]
U.S. Environmental Protection Agency [EPA]
National Institutes of Environmental Health Sciences [NIEHS]
National Toxicology Program [NTP]
The Vitamin D receptor (VDR) is a member of nuclear hormone receptor superfamily and it plays a critical role in calcium homeostasis and bone metabolism. It plays a role in inducing cell differentiation, inhibiting cell growth and in thrombogenicity. So, VDR that mediates these effects represents a pharmacological target in prevention and treatment of hyperproliferative malignancies, such as cancer and psoriasis, cardiovascular, immunological, inflammatory and renal diseases etc.
NCGC Assay Protocol Summary
Using a beta-lactamase reporter-gene under control of Vitamin D receptor (VDR) response element, a cell-based assay [GeneBLAzer (VDR -UAS-bla assay developed by Invitrogen] was used to measure VDR ligands signaling. GeneBLAzer VDR -UAS-bla HEK293T cells were used with assay medium containing 2% charcoal-stripped FBS. The assay was performed in clear bottom black Greiner 1536-well plates. Library compounds were measured for their ability to inhibit the reporter gene activity. Compounds were screened in a titration series in 1536-well format. The fluorescence intensity (405 nm excitation, 460/530 nm emission) was measured using an EnVision plate reader. Data was normalized relative to 1-alpha,25-Dihydroxy vitaminD3 control (50 nM, 100%) and DMSO only wells (basal, 0%). Concentration-response titration points for each compound were fitted to the Hill equation yielding concentrations of half-maximal inhibition (IC50) and maximal response (efficacy) values.
qHTS protocol for VDR beta-lactamase assay in antagonist mode
[Step] [Parameter] [Value] [Description]
1. Reagent; 5 uL; 2000 cells/well
2. Incubation; 37 C for 5 hrs
4. Controls (DMSO); 23 nL,
5. Agonist (Stimulator); 1uL; 1-alpha,25-Dihydroxy vitaminD3 at 50 nM and 3 nM final concentrations
6. Incubation; 37 C for 16 hrs
7. Detection reagent; 1 uL of CCF4-dye
8. Incubation; RT for 2 hrs
9. Detection; Fluorescence; Envision plate reader
A general note: Quantitative high-throughput screening tests each substance at several concentrations.
On to `COCCOCCO`, for which the Potency result was “inactive”. As for `CCCCCCCCc1ccc(O)cc1`, the Potency entry was “inactive”. In the case of `O=C(Nc1ccccc1-c1ccc(Cl)cc1)c1cccnc1Cl`, the Potency result is “inactive”. On to `CCOCCOC(C)=O`, for which the Potency result is “inactive”. On to `Nc1ccc([N+](=O)[O-])cc1`, for which the Potency result was “inactive”. For the compound `CC(C)(C)C(O)C(Oc1ccc(Cl)cc1)n1cncn1` (stereo not drawn), the Potency result is “inactive”. Consider `O=C(O)COc1nc(Cl)c(Cl)cc1Cl`, for which the Potency result is “inactive”. Turning to `Nc1ccc(Cl)cc1N`, the Potency entry was “inactive”.

Regarding `CCOP(=O)(NC(C)C)Oc1ccc(SC)c(C)c1` (stereo not drawn), the Potency entry is “inactive”. Turning to `CN(C)NC(=O)CCC(=O)O`, the Potency result was “inactive”.

With `Clc1cnc(Oc2ccc(Oc3ncc(Cl)cc3Cl)cc2)c(Cl)c1`, the Potency result was “inactive”. As for `Nc1ccc(Sc2ccc(N)cc2)cc1`, the Potency result was “inactive”. Take `CCCCC(CC)COC(=O)c1ccccc1C(=O)OCC(CC)CCCC` (stereo not drawn): the Potency entry was “inactive”. In the case of `O=S(=O)(c1ccc(Cl)cc1)c1ccc(Cl)cc1`, the Potency result is “inactive”. Regarding `O=[N+]([O-])c1cc([N+](=O)[O-])c2ccccc2c1`, the Potency entry is “inactive”.

`CCO/N=C(\CC)C1=C(O)CC(c2c(C)cc(C)cc2C)CC1=O` (stereo not drawn): the Potency entry is “inactive”.

Regarding `OCCCBr`, the Potency result is “inactive”. Take `COc1ccc(C(c2ccc(OC)cc2)C(Cl)(Cl)Cl)cc1`: the Potency result is “inactive”. As to `Nc1ccc(N=Nc2ccccc2)cc1`, the Potency entry was “inactive”. `CS(=O)(=O)c1ccc(C(=O)C2C(=O)CCCC2=O)c([N+](=O)[O-])c1`: the Potency result is “inactive”. Turning to `O=S(=O)(O)C(F)(F)C(F)(F)C(F)(F)C(F)(F)F`, the Potency entry was “inactive”. Take `CC(C)Oc1cccc(NC(=O)c2ccccc2C(F)(F)F)c1`: the Potency result is “inactive”. Take `O=[N+]([O-])c1c2ccccc2cc2ccccc12`: the Potency entry was “inactive”. To `Nc1c(Cl)c(Cl)c(Cl)c(Cl)c1Cl` belongs “inactive”; to `c1cc2ccc3cccc4ccc(c1)c2c34`, “inactive”; to `CCCCCCCCCCCCCCCC[N+](C)(C)C`, “inactive”. The same measure for `O=[N+]([O-])c1c(Cl)c(Cl)cc(Cl)c1Cl`: “inactive”.

As to `ClC1=C(Cl)[C@]2(Cl)[C@@H]3[C@@H]4C[C@@H]([C@H]5O[C@@H]45)[C@@H]3[C@@]1(Cl)C2(Cl)Cl`, the Potency result was “inactive”.

For `C=CCC1=C(C)C(OC(=O)C2C(C=C(C)C)C2(C)C)CC1=O` (stereo not drawn), the Potency result was “inactive”. In the case of `C1CCC(NC2CCCCC2)CC1`, the Potency entry was “inactive”. Take `O=C(O)COc1ccccc1`: the Potency entry was “inactive”. With `CC(=O)[O][Hg][c]1ccccc1`, the Potency was 1.58 µM (active) and 2.51 µM (active). Take `O=[N+]([O-])/N=C1\NCCN1Cc1ccc(Cl)nc1`: the Potency result is “inactive”. Take `Cc1cc(O)ccc1Cl`: the Potency entry was “inactive”. For `O=S(=O)(O)C(F)(F)C(F)(F)C(F)(F)C(F)(F)C(F)(F)C(F)(F)C(F)(F)C(F)(F)F`, the Potency entry was “inactive”. Regarding `COc1nn(CSP(=S)(OC)OC)c(=O)s1`, the Potency entry is “inactive”.

On to `CO/C=C(/C(=O)OC)c1ccccc1Oc1cc(Oc2ccccc2C#N)ncn1`, for which the Potency result is “inactive”. As to `C=CC(=O)NCNC(=O)C=C`, the Potency entry is “inactive”.
